Results as given in PubChem BioAssay (NCATS).
Results filed as inconclusive are left out. Values without a mark were called inactive. Calls of active or inactive are those of the source. The call rests on the fitted dose curve; in most records, active means well fitted inhibition curve with a large enough effect; inconclusive means small, poorly fitted or top-dose-only effect; inactive means no such curve, though single readings can be large or run the other way.

target: Muscarinic acetylcholine receptor M1 (Rattus norvegicus) (UniProt P08482); test: qHTS Assay for Antagonists of Acetylcholine Muscarinic M1 Receptor: Measurement of IP-One Response (AID 944); conditions: CHO-M1 cells, IP-One HTRF, antagonist mode; series mostly up to 46.1 µM; activity change, negative = inhibition: at the top concentration; further: nearly all actives have a fitted effect of over 75% in size
Sequence (P08482 whole entry, looked up): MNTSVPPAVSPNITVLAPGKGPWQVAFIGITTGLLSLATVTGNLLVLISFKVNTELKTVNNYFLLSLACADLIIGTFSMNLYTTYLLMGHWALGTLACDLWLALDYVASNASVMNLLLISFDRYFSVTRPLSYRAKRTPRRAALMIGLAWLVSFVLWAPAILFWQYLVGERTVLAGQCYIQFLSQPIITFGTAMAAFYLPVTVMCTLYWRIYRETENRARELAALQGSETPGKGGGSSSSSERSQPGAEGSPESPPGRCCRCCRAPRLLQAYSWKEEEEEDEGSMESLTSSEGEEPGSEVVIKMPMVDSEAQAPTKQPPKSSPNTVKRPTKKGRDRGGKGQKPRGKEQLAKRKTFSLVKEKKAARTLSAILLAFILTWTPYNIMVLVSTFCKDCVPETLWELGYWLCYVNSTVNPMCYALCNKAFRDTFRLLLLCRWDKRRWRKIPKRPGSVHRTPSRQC
Description: NIH Molecular Libraries Screening Centers Network [MLSCN]
NIH Chemical Genomics Center [NCGC]
Acetylcholine muscarinic M1 receptor is a G-protein coupled receptor (GPCR) coupling to the Gq G protein. It is mainly expressed in brain and functionally related to the learning and memory processes. The agonists of this receptor have the potential for the treatment of Alzheimer's disease and cognitive impairments associated with Schizophrenia.
Upon an activation of the M1 receptor, phosholipase C (PLC) is activated to produce inositol 1,4,5-trisphosphate (IP3) and diacyl glycerol (DAG). The IP3 is very rapidly hydrolyzed to IP2, IP1 and then inositol by a series of enzymes and Ca2+ is quickly pumped back into ER by the calcium pump on the ER membrane, which effectively switches off the IP3 and Ca2+ signaling. For compound screen, the changes in intracellular free Ca2+ concentration can be measured by the fluorescence calcium dye such as Fura-2, Fluo-3 and Fluo-4 with a fluorescence kinetic plate reader. IP1 or total IPs including IP1, IP2 and IP3 are usually measured as an alternative method for assessing the function of Gq-coupled GPCRs. We have applied a time-resolved fluorescence based (TR-FRET) IP1 assay in which an IP1 specific antibody is used to detect the labeled IP1 tracer. When the cell lysate contains the elevated IP1, the TR-FRET between the labeled antibody and IP1 tracer is disrupted resulting in a reduction in the total signal. Since the TR-FRET is used, a homogenous assay with out cell wash and medium change is possible which also can be miniaturized into the high density format for HTS.
We have obtained a M1-CHO cell line transfected with rat acetylcholine M1 receptor and optimized this IP-One assay with this cell line for compound screening as a counter-screen assay for other Gq-coupled GPCRs.
NCGC Assay Protocol Summary:
The CHO-M1 (CHO-M1) cell line transfected with the rat acetylcholine muscarinic M1 receptor was obtained from American Type Culture Collection (ATCC). The cells were maintained in call culture flasks with F12 Kaighn's media (Invitrogen) supplemented with 10 % FBS, 100 units/ml penicillin, 100 ug/ml streptomycin and 250 ug/ml geneticin (Invitrogen) at 37C, 5 % CO2 in a humidified atmosphere. At 90-95 % confluence, the cells were then detached in 15 ml 0.25 % trypsin by 3 minutes incubation at 37C and centrifuged at 1000 RPM to remove the trypsin solution. The resulting cell pellet was resuspended in the cell freezing media containing 10 % DMSO (Invitrogen) at a density of 4 x 10^7 cells/ml. The aliquots of cells at 0.5 - 1 ml per vial were frozen down slowly at 1 degree C/min using a Cryo 1 degree C freezing container in the presence of isopropanol (Nalgene Nunc, Rochster, NY) overnight in a -80C freezer. The frozen cells were then transferred to liquid nitrogen for the storage up to one year.
The resuspended frozen cells were plated at 3 ul/well with 2000 cells in the black, tissue culture treated, clear bottom 1536-well plates. The cells were cultured at 37C, 5 % CO2 for overnight to allow the cells recovering from the frozen state. 20 nl/well of compound in DMSO solution was added to the assay plate and incubated for 10 min. Carbachol was prepared in stimulation buffer (10mM Hepes, 1mM CaCl2, 0.5 mM MgCl2, 4.2 mM KCl, 146 mM NaCl, 5.5 mM glucose 50mM LiCl 50mM pH7.4) which was added to the assay plate at 1 ul/well. After an incubation with carbachol at 37C, 5 % CO2 for 30 min, all the wells in the assay plate were added with 1 ul/well of d2 conjugated IP1 (d2-IP1) and 1 ul/well of Eu+ cryptate conjugated anti-IP1 antibody (Eu+-Ab), both from the IP-One kit (Cisbio USA., Inc.). After 10 min incubation at the room temperature, the assay plates were measured in the HTRF detection mode in ViewLux plate reader (Ex=337 nm. Em(1)=620 and Em(2)=665 nm)
1536-well assay protocol:
(1) 4 ul/well containing 2000 M1-CHO cells in 1536 tissue culture treated white plate
(3) Add 23 nl compound diluted in DMSO
[…]
Potency means the concentration at half of the fitted maximal effect.

**Q.** How did the “activity change, negative = inhibition” value turn out when `O=C(O)c1cc(=O)cc(C(=O)O)[nH]1` was run?
**A.** Its value is -28.5%.

**Q.** `CC[C@H](NC(=O)c1c(C)c(-c2ccccc2)nc2ccccc12)c1ccccc1` was tested. Which “activity change, negative = inhibition” value did it give?
**A.** The value was -97.5%.

**Q.** How did the “activity change, negative = inhibition” value turn out when `NC(N)=NC(N)=Nc1ccccc1` was run?
**A.** The value was -40.7%.

**Q.** How did the “activity change, negative = inhibition” value turn out when `Nc1ccc(N2C(=O)c3ccccc3C2=O)c(Cl)c1` was run?
**A.** The value was -14.6%.

**Q.** `O=C(O)c1ccccc1Nc1cccc(OCc2ccc3ccccc3n2)c1` was tested. Which “activity change, negative = inhibition” value did it give?
**A.** The value was -20.1%.

**Q.** `NS(=O)(=O)c1cccc2c1c([N+](=O)[O-])cc1nc(O)c(O)nc12` was tested. Which “activity change, negative = inhibition” value did it give?
**A.** The value was -43.6%.

**Q.** How did the “activity change, negative = inhibition” value turn out when `O=c1oc(Cl)c(Cl)c2ccccc12` was run?
**A.** Its value is -9.72%.

**Q.** For `O=C(O)/C=C/c1ccc(O)c(O)c1`, which “activity change, negative = inhibition” value is on record?
**A.** Its value is -46.3%.

**Q.** With `O=C(O)c1cc2cc(F)ccc2[nH]1` as the compound, how does the “activity change, negative = inhibition” value read?
**A.** Its value is 9.26%.

**Q.** With `O=C(O)c1cccnc1C(=O)O` as the compound, how does the “activity change, negative = inhibition” value read?
**A.** Its value is -31.3%.

**Q.** Which “activity change, negative = inhibition” value does the source give for `CC(=O)C(C)=O` here?
**A.** The value was -32.5%.

**Q.** How did the “activity change, negative = inhibition” value turn out when `N=C(N)c1ccccc1` was run?
**A.** The value was 1.31%.

**Q.** With `COC(=O)[C@H](NC(=O)c1cc(-c2ccccc2)nc2ccccc12)c1ccccc1` as the compound, how does the “activity change, negative = inhibition” value read?
**A.** Its value is -16%.

**Q.** With `CCCn1c(=O)c2[nH]c(-c3ccc(S(=O)(=O)O)cc3)nc2n(CCC)c1=O` as the compound, how does the “activity change, negative = inhibition” value read?
**A.** Its value is 6.41%.

**Q.** How did the “activity change, negative = inhibition” value turn out when `CCCc1c(OCCCOc2ccc(OCC(=O)O)cc2)ccc(C(C)=O)c1O` was run?
**A.** The value was -43.2%.

**Q.** How did the “activity change, negative = inhibition” value turn out when `N#Cc1cc2nc(O)c(O)nc2cc1[N+](=O)[O-]` was run?
**A.** Its value is -22.3%.

**Q.** Which “activity change, negative = inhibition” value does the source give for `O=C(O)/C(=C/c1c(C(=O)O)[nH]c2cc(Cl)cc(Cl)c12)c1ccccc1` here?
**A.** Its value is 3.96%.

**Q.** For `CCN(CC)CCOC(=O)c1cc(Cl)c(N)cc1OC`, which “activity change, negative = inhibition” value is on record?
**A.** The value was -43.7%.

**Q.** Which “activity change, negative = inhibition” value does the source give for `COCc1nc2c([nH]1)c(=O)n(C)c(=O)n2CC(C)C` here?
**A.** Its value is 11.7%.

**Q.** How did the “activity change, negative = inhibition” value turn out when `CNC(=O)c1cc2c(cn1)[nH]c1ccccc12` was run?
**A.** Its value is -27.2%.

**Q.** How did the “activity change, negative = inhibition” value turn out when `COc1ccc2c(c1)c(CC(=O)O)c(C)n2C(=O)c1ccccc1` was run?
**A.** The value was -17.3%.

**Q.** `Cc1nc(N=Nc2ccc(C(=O)O)cc2)c(COP(=O)(O)O)c(C=O)c1O` was tested. Which “activity change, negative = inhibition” value did it give?
**A.** Its value is -44.7%.

**Q.** How did the “activity change, negative = inhibition” value turn out when `CN1CCN(c2nc3cc(C(F)(F)F)ccc3n3cccc23)CC1` was run?
**A.** The value was -8.59%.

**Q.** For `N[C@H](C(=O)O)[C@H](O)C(=O)O`, which “activity change, negative = inhibition” value is on record?
**A.** Its value is -43.2%.

**Q.** `O=C(O)Cc1c[nH]c2ccc(O)cc12` was tested. Which “activity change, negative = inhibition” value did it give?
**A.** Its value is -16.1%.

**Q.** With `CCN(CC)CCCCCCCCOC(=O)c1cc(OC)c(OC)c(OC)c1` as the compound, how does the Potency read?
**A.** The Potency was 2820 nM (active).

**Q.** For `COc1ccc2c(c1)c(CC(=O)O)c(C)n2Cc1ccc(Cl)cc1`, which “activity change, negative = inhibition” value is on record?
**A.** The value was -38.6%.

**Q.** For `C[C@H](O)C(=O)C1=Nc2c(nc(N)[nH]c2=O)NC1`, which “activity change, negative = inhibition” value is on record?
**A.** Its value is -11.3%.

**Q.** How did the “activity change, negative = inhibition” value turn out when `Cn1c(=O)c2[nH]c(-c3ccc(S(=O)(=O)O)cc3)nc2n(C)c1=O` was run?
**A.** Its value is 47.7%.

**Q.** With `CC(=O)NCCc1c[nH]c2ccc(O)cc12` as the compound, how does the “activity change, negative = inhibition” value read?
**A.** The value was -40.2%.

**Q.** With `Oc1ccc(Cn2cc[nH]c2=S)cc1` as the compound, how does the “activity change, negative = inhibition” value read?
**A.** Its value is -30.9%.

**Q.** How did the “activity change, negative = inhibition” value turn out when `O=C(O)c1ccccc1Nc1ccccc1` was run?
**A.** Its value is 5.86%.

**Q.** Which “activity change, negative = inhibition” value does the source give for `O=c1cc(-c2ccccc2)[nH]c2nc(Cl)ccc12` here?
**A.** Its value is -8.3%.

**Q.** With `CCCn1c(=O)c2[nH]c(C3CCCC3)nc2n(CCC)c1=O` as the compound, how does the “activity change, negative = inhibition” value read?
**A.** Its value is -1.09%.

**Q.** Which “activity change, negative = inhibition” value does the source give for `Cc1cc2c(cc1Cl)N(C(=O)Nc1ccnc3ccccc13)CC2` here?
**A.** The value was -25.9%.

**Q.** With `O=C(O)C1=CCNCC1` as the compound, how does the “activity change, negative = inhibition” value read?
**A.** Its value is -30.5%.

**Q.** Which “activity change, negative = inhibition” value does the source give for `COc1ccc(C(=O)NCc2cccnc2)cc1C(=O)NCc1cccnc1` here?
**A.** The value was -11.1%.

**Q.** `COc1cc(CC(=O)O)ccc1O` was tested. Which “activity change, negative = inhibition” value did it give?
**A.** Its value is 5.48%.

**Q.** `[Li+]` was tested. Which “activity change, negative = inhibition” value did it give?
**A.** Its value is -18.6%.

**Q.** `N[C@@H](Cc1ccc(O)c(I)c1)C(=O)O` was tested. Which “activity change, negative = inhibition” value did it give?
**A.** Its value is -2.54%.
